Data on 27 compounds can be found in PubChem BioAssay (Tox21).

Inconclusive results are not listed. The source made the active and inactive calls. Unless noted, calls follow the shape of the dose curve; as a rule, active = well fitted curve in the direction sought with a large enough effect in the repeat runs; inconclusive = weak or mixed curves; inactive = flat fitted curve, though single readings scatter.

Test [1] in a line: qHTS assay to test for compound auto fluorescence at 535 nm (green) in HEK293 cells (AID 720680). On the technique in general: Quantitative high-throughput screening tests each substance at several concentrations.
Test [2] in a line: qHTS assay to test for compound auto fluorescence at 460 nm (blue) in HEK293 cell free culture (AID 720681). The procedure, abridged:
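Test compounds were pinned into cell-free culture medium (DMEM with 10% FBS) and fluorescence was read directly at Ex/Em 405/460 nm. Signals were expressed as fluorescence equivalents of triamterene, with DMSO vehicle as control.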

A short description of test [3]: qHTS assay to test for compound auto fluorescence at 535 nm (green) in HEK293 cell free culture (AID 720682). Summed up: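 Compounds were pin-transferred into cell-free DMEM with 10% FBS, and green fluorescence was read at excitation 485 nm and emission 535 nm. Intensities were expressed as fluorescein-equivalent values.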
The nature of test [4]: qHTS assay to test for compound auto fluorescence at 590 nm (red) in HEK293 cell free culture (AID 720683). The procedure, abridged: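 Tox21 10K library compounds were pinned into cell-free DMEM with 10% FBS and fluorescence was read at excitation 540 nm. Activity is expressed as Rose Bengal sodium equivalency.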
A short description of test [5]: qHTS assay to test for compound auto fluorescence at 590 nm (red) in HepG2 cell free culture (AID 720684). The procedure, abridged:
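Red fluorescence (540 nm excitation, 590 nm emission) was measured after compound transfer into cell-free MEM supplemented with 10% FBS. Values are equivalencies against Rose Bengal sodium.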

A short description of test [6]: qHTS assay to test for compound auto fluorescence at 460 nm (blue) in HepG2 cell free culture (AID 720685). Summed up:
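Compound (23 nL) or DMSO pinned into cell-free MEM with 10% FBS; blue fluorescence read at 405/460 nm excitation/emission, expressed as auto-fluorescence equivalency to triamterene.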

Test [7] in a line: qHTS assay to test for compound auto fluorescence at 535 nm (green) in HepG2 cell free culture (AID 720686).
The nature of test [8]: qHTS assay to test for compound auto fluorescence at 460 nm (blue) in HepG2 cells (AID 720687). Summed up: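 Cells (2,000/well in MEM with 10% FBS) attached overnight at 37 C, then were exposed to compound or DMSO for 1 hr at 37 C, 5% CO2. Fluorescence read at Ex/Em 405/460 nm, expressed as triamterene-equivalent signal.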
In test [9] the target is Glucocorticoid receptor (Homo sapiens) (UniProt P04150). As to the kind of experiment: qHTS assay to identify small molecule agonists of the glucocorticoid receptor (GR) signaling pathway (AID 720691; active = well fitted activation curve with a large enough effect in the signal ratio in the repeat runs, not every such curve was filed as active; the % refers to the signal ratio). The procedure, abridged: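 Agonist mode in a HeLa line carrying a GRE-controlled beta-lactamase reporter. Compounds act for 18 h at 37 C before a 2 h room-temperature FRET substrate step and fluorescence reading.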
Sequence of Glucocorticoid receptor (Homo sapiens) (P04150 whole entry, looked up): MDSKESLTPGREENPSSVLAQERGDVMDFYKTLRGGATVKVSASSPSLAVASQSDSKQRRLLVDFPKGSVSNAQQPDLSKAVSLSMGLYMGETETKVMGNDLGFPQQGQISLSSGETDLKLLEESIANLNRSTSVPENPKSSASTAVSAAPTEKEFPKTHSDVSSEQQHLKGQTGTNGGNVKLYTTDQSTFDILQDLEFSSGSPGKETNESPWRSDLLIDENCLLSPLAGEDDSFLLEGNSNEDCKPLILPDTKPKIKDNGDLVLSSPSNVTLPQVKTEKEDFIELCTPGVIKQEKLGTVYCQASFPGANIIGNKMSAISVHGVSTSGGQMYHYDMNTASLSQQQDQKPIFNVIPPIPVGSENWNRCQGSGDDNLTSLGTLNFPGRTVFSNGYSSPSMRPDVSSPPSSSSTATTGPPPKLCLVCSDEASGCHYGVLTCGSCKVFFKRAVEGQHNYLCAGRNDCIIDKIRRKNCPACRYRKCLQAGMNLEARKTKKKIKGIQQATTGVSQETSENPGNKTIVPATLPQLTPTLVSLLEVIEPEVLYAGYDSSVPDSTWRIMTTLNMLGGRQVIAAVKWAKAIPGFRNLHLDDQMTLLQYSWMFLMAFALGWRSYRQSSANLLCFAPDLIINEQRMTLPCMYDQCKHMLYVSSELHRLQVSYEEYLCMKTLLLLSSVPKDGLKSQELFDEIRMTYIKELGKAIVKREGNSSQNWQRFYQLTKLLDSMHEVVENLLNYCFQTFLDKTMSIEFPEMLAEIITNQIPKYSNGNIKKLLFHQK

For test [10] the target is unchanged. As to the kind of experiment: qHTS assay to identify small molecule antagonists of the glucocorticoid receptor (GR) signaling pathway (AID 720692; active = well fitted inhibition curve with a large enough effect in the signal ratio in the repeat runs, not every such curve was filed as active; the % refers to the signal ratio; also: potency is read from the fitted curve at half-maximal effect). Summed up: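 Cells plated, rested 4 h at 37 C/5% CO2; compounds in DMSO pin-transferred; dexamethasone added to 5 nM final; 18 h at 37 C; B/G FRET substrate added, 2 h room temperature; fluorescence measured.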

As to `Cc1cc(Cl)ccc1O`, the result in [1], in test [2], in test [3], in test [4], in [5] and in test [6] was inactive. The outcome in test [7], in [8] and in test [9] was inactive. In addition, the Potency entry in test [10] was “inactive”.

As to `CC(C)N1C(=O)c2ccccc2NS1(=O)=O`, the compound was classed as inactive in test [1], in [2], in test [3], in test [4], in test [5] and in [6]. In addition, the compound was classed as inactive in test [7], in [8] and in [9]. Besides, in test [10], the Potency entry is “inactive”.

Turning to `O=[N+]([O-])c1ccccc1`, the compound was called inactive in test [1], in test [2], in [3], in test [4], in [5] and in test [6]. The compound was classed as inactive in [7], in test [8] and in test [9]. The Potency result in [10] was “inactive”.

With `O=c1n(Cl)c(=O)n(Cl)c(=O)n1Cl`, the outcome in test [1], in test [2], in test [4], in [5], in test [6] and in test [7] was inactive. Moreover, the outcome in [8] and in test [9] was inactive. Moreover, the Potency result in test [10] was “inactive”.

On to `O=c1ccc(=O)[nH][nH]1`, for which the call in test [2], in [3], in test [4], in [5], in test [6] and in test [7] was inactive. In test [8], the outcome was inactive.

Consider `[N-]=[N+]=[N-]`, for which the call in test [1], in [2], in test [4], in [5], in [6] and in [7] was inactive. Also, the call in test [8] and in [9] was inactive. For the same compound, in test [10], the Potency result is “inactive”.

Take `CC(C)C#N`: the call in test [1], in [2], in [3], in test [4], in [5] and in test [6] was inactive. The result in test [7], in test [8] and in test [9] was inactive. Moreover, the Potency result in test [10] is “inactive”.

With `CC(NC(C)(C)C)C(=O)c1cccc(Cl)c1` (stereo not drawn), the compound was called inactive in test [1], in [2], in test [4], in test [5], in test [6] and in [7]. Moreover, the result in [8] and in test [9] was inactive. For the same compound, the Potency entry in test [10] is “inactive”.

As to `CC(C)(C)OOC(=O)c1ccccc1`, the compound was classed as inactive in test [1], in [2], in [3], in [4], in test [5] and in [6]. Further, the compound was classed as inactive in test [7], in [8] and in test [9]. The Potency result in test [10] is “inactive”.

In the case of `C=CC(N)=O`, the result in test [1], in test [2], in [4], in test [5], in test [6] and in test [7] was inactive. Besides, the outcome in test [8] and in test [9] was inactive. For the same compound, in test [10], the Potency result was “inactive”.

In the case of `Cc1ccc(N)cc1Cl`, the result in test [1], in test [2], in [4], in test [5], in test [6] and in [7] was inactive. Also, the result in test [8] was inactive.

As to `O=Cc1cccc(Oc2ccccc2)c1`, the compound was called inactive in test [1], in test [2], in [3], in [4], in test [5] and in test [6]. The call in [7], in test [8] and in test [9] was inactive. In addition, the Potency entry in test [10] is “inactive”.

Regarding `CN(N=O)c1ccccc1`, the compound was called inactive in [1], in test [2], in [3], in [4], in test [5] and in [6]. The outcome in test [7], in test [8] and in test [9] was inactive. Besides, the Potency entry in test [10] was “inactive”.

In the case of `CCCCN(CCCC)SN(C)C(=O)Oc1cccc2c1OC(C)(C)C2`, the result in test [1], in [2], in [4], in test [5], in test [6] and in test [7] was inactive. Further, the call in test [8] and in test [9] was inactive. Besides, in [10], the Potency entry was “inactive”.

Take `CCCCCOC(=O)c1ccccc1C(=O)OCCCCC`: the outcome in [1], in [2], in [4], in test [5], in test [6] and in [7] was inactive. The call in test [8] and in test [9] was inactive. In addition, the Potency entry in test [10] was “inactive”.

Regarding `Cc1ccccc1O`, the outcome in test [1], in [2], in [4], in test [5], in test [6] and in test [7] was inactive. Also, the outcome in test [8] and in [9] was inactive. For the same compound, in test [10], the Potency entry is “inactive”.

`CCCN(CCC)N=O`: the compound was called inactive in [1], in test [2], in test [3], in test [4], in test [5] and in test [6]. The outcome in [7], in test [8] and in [9] was inactive. Moreover, in test [10], the Potency result was “inactive”.

Turning to `O=c1[nH]c(=O)[nH]c(=O)[nH]1`, the outcome in [1], in test [2], in [4], in test [5], in test [6] and in [7] was inactive. The compound was classed as inactive in [8] and in [9]. In test [10], the Potency entry was “inactive”.

Regarding `NCCc1ccc(O)cc1`, the call in [1], in [2], in test [4], in test [5], in test [6] and in test [7] was inactive. The result in [8] and in test [9] was inactive. Moreover, the Potency result in test [10] is “inactive”.

Take `CCCCCCCCCCCC#N`: the call in test [1], in test [2], in [4], in test [5], in test [6] and in [7] was inactive. Also, the result in test [8] and in test [9] was inactive. In addition, in [10], the Potency entry was “inactive”.

Turning to `CC(C)(C)C(O)(CCc1ccc(Cl)cc1)Cn1cncn1` (stereo not drawn), the compound was classed as inactive in test [2], in test [4], in test [5], in [6], in [7] and in test [8]. For the same compound, in test [9], the compound was called inactive. The Potency in test [10] was 43.6 µM (active).

For the compound `Nc1c(Cl)c(Cl)nc(C(=O)O)c1Cl`, the result in test [2], in test [4], in test [5], in test [6], in [7] and in test [8] was inactive. In test [9], the call was inactive. The Potency entry in [10] is “inactive”.

As for `ClCc1cccnc1`, the compound was classed as inactive in test [2], in test [4], in test [5], in [6], in [7] and in test [8]. The outcome in [9] was inactive. Moreover, the Potency result in [10] is “inactive”.

In the case of `OCCN(CCO)CCO`, the call in [2], in test [3], in test [4], in test [5], in test [6] and in test [7] was inactive. Moreover, the result in test [8] was inactive.

Consider `COc1ccc2c3c1O[C@H]1[C@@H](O)C=C[C@H]4[C@@H](C2)N(C)CC[C@@]341`, for which the compound was classed as inactive in test [2], in [4], in test [5], in [6], in test [7] and in [8].

Take `CCN(CC)CCO`: the compound was classed as inactive in [2], in test [4], in test [5], in test [6], in test [7] and in [8]. For the same compound, in test [9], the result was inactive. The Potency entry in test [10] was “inactive”.

Turning to `CCOC(=O)c1ccccc1C(=O)OCC`, the result in test [2], in test [3], in test [4], in test [5], in test [6] and in [7] was inactive. For the same compound, the outcome in test [8] and in test [9] was inactive. The Potency result in [10] is “inactive”.
